The values that follow come from ChEMBL document CHEMBL4513216, “Probing the Open Global Health Chemical Diversity Library for Multistage-Active Starting Points for Next-Generation Antimalarials” (ACS Infect Dis, 2020).

Among all 68,000 compounds or so, about 2,700 (4%) showed an effect of 50% or more. The sample holds strong results, similar compounds and a random draw of the others, so the mix is not that of the screen.

This test concerns Plasmodium berghei. As to the kind of experiment: Screen against P. berghei liver stage (PbLuc), transformed with Luciferase, at 2uM. The note with it: tested at 2 uM. The class given is functional, HepG2.
Take `Cc1nn(C2CCCCC2)c2nc(C(C)(C)CN3CCOCC3)[nH]c12`: the INHIBITION was determined as 48.54%.

`CC(=O)c1cccc(NC(=O)Cn2cnc(-c3cccs3)cc2=O)c1`: the INHIBITION worked out at 50.7%.

Take `COc1ccc(NC(=O)C2CCCO2)cc1OCc1cccnc1` (centres undefined): the INHIBITION worked out at 61%.

As for `O=c1ccc2c([nH]1)CCN(S(=O)(=O)c1ccc3c(c1)OCCO3)C2`, the INHIBITION worked out at 14.45%.

Turning to `O=C(CC1CC1)N[C@@H]1CN(Cc2ccccn2)C[C@@H]2CCCO[C@@H]21`, the INHIBITION was -5.84%.

With `COc1ccccc1C1(C(=O)N2CCN(CC(C)O)CC2)CC1` (centres undefined), the INHIBITION worked out at 58.53%.

`Cc1nc(CN(Cc2ccccc2F)C2CCC2)no1`: the INHIBITION turned out to be -3.11%.

Consider `Cc1cc(CC(=O)N2CCN(CC3CC3)[C@@H]3CS(=O)(=O)C[C@@H]32)ccc1F`, for which the INHIBITION is reported as -10.66%.

Regarding `CCn1nc(C)c(C(C)NC(=O)c2cnc(N(C)C)nc2C)c1C` (centres undefined), the INHIBITION came to -12.22%.

As for `O=c1[nH]c(-c2ccc(F)c(F)c2)nc2c1CCNC2`, the INHIBITION was -18.12%.

For the compound `Cc1ccc2c(c1)C(=O)NCC1(CCN(C(=O)c3ccnn3C)CC1)O2`, the INHIBITION is listed as 59.27%.

Turning to `Cc1nc(O)cc(C2CCCN(C(=O)CN(C)c3ccccc3)C2)n1` (centres undefined), the INHIBITION is listed as -14.36%.

In the case of `COc1ccccc1C1(CNc2cc(C(=O)N(C)C)ccn2)CC1`, the INHIBITION was 33.78%.

With `CCc1noc(CN(Cc2cccs2)C2CC2)n1`, the INHIBITION was 7.85%.

For the compound `CC(=O)N[C@@H]1CN(C2CCN(c3cccc(Cl)c3)CC2)C[C@H]1C(C)C`, the INHIBITION is reported as 21.97%.

On to `O=C(c1ccncc1)N1CCC(Oc2cccc(C(F)(F)F)c2)CC1`, for which the INHIBITION is given as 26.74%.

On to `Cc1nc(C)c(C(C)NCc2c(C(C)C)nn(C)c2N(C)C)s1` (centres undefined), for which the INHIBITION amounted to -34.69%.

With `Cc1cc(NC(=O)CN2CCn3c(nnc3C3CC3)C2)on1`, the INHIBITION is 17.12%.

With `O=C(NCCn1nc2ccccn2c1=O)c1cc(C2CC2)[nH]n1`, the INHIBITION came out at 25.03%.

`O=C(C1CCOCC1)N1C[C@@H]2CC[C@H]1CN(Cc1ccncc1)C2`: the INHIBITION was -21.32%.

Consider `CS(=O)(=O)CCN1CCSCC1c1ccc(Cl)cc1` (centres undefined), for which the INHIBITION is reported as 5.28%.

Take `Cc1cnc(N2CCCC3(COCCN(c4ccc(C)nn4)C3)C2)nc1` (centres undefined): the INHIBITION is recorded as 20.21%.

In the case of `CC(C(=O)N(C)C)N1CCCN(C(=O)Oc2ccccc2)CC1` (centres undefined), the INHIBITION is 10.43%.

Regarding `CN(Cc1ccc(F)cc1)CC1(O)CCN(C(=O)c2cccs2)C1` (centres undefined), the INHIBITION was -27.04%.

For the compound `CCCN1CCC(N2CCN(c3cccc(C)n3)CC2)CC1`, the INHIBITION was found to be 36.24%.

`COCc1ccc(C(=O)N2CC[C@H](O)[C@@H](n3ccnc3)CC2)cc1`: the INHIBITION is -7.01%.

With `Cc1cc2nc(SCC(=O)N3CCOCC3)n(CC(C)C)c(=O)c2[nH]1`, the INHIBITION is listed as 50.74%.

For the compound `O=C1CO[C@H]2CN(S(=O)(=O)c3ccccc3)C[C@H]2N1Cc1ccccc1`, the INHIBITION was 15.98%.

Consider `Cc1nc(C)c(S(=O)(=O)NC(=O)c2sccc2C)s1`, for which the INHIBITION came to 24.23%.
